Test results reported in the supplement of paper PMC13380429.

Columns and labels:
[1] = tested on: Vero E6 infected with SARS-CoV-2; test: morphology score (similarity to uninfected cells); higher = more like uninfected cells; conditions: 24 h
[2] = tested on: Vero E6 infected with SARS-CoV-2; test: SARS-CoV-2 infection rate relative to infected DMSO; higher = more infection, active = 60 or less; conditions: 24 h

SMILES: C[C@H](NC[C@H](O)CP(=O)(O)Cc1ccccc1)c1ccc(Cl)c(Cl)c1 (10 µM)
- morphology score [1]: 0.127
- SARS-CoV-2 infection rate [2]: 106% (inactive)

SMILES: N[C@@H]1CCN(c2cccnc2)C1 (10 µM)
- morphology score [1]: 0.0226
- SARS-CoV-2 infection rate [2]: 102% (inactive)

SMILES: CS(=O)(=O)N(Cc1ccco1)C[C@@H](O)Cn1c2ccccc2c2ccccc21 (10 µM)
- morphology score [1]: 0.000274
- SARS-CoV-2 infection rate [2]: 91% (inactive)

SMILES: OC(CCN1CCCCC1)(c1ccccc1)c1ccccc1 [pridinol] (10 µM)
- morphology score [1]: 0.0166
- SARS-CoV-2 infection rate [2]: 108% (inactive)

SMILES: CCC[C@@H]1CC(=O)N([C@@H](CC)C(N)=O)C1 [Brivaracetam] (10 µM)
- morphology score [1]: 0.0266
- SARS-CoV-2 infection rate [2]: 111% (inactive)

SMILES: CNC(=O)c1cccc(-c2ccc3c(N4CCOC[C@@H]4C)nc(N4CCOC[C@@H]4C)nc3n2)c1 (10 µM)
- morphology score [1]: -0.219
- SARS-CoV-2 infection rate [2]: 108% (inactive)

SMILES: CCOc1ccc(Nc2nc(-c3c(C)nc4ccccn34)cs2)cc1 (0.833333 µM)
- morphology score [1]: -0.00134
- SARS-CoV-2 infection rate [2]: 102% (inactive)

SMILES: C[C@](N)(Cc1ccc(O)c(O)c1)C(=O)O [methyldopa] (10 µM)
- morphology score [1]: -0.111
- SARS-CoV-2 infection rate [2]: 97.5% (inactive)

SMILES: C[C@@]12CC[C@@H]3[C@@](CC[C@H]4[C@@]3(C)CCC[C@@]4(C)C(=O)O)(CC1=O)C2 [isosteviol] (10 µM)
- morphology score [1]: 0.144
- SARS-CoV-2 infection rate [2]: 100% (inactive)

SMILES: Cc1c(NC(=O)N2CCOCC2)ccc2c1c1ccccc1n2C(C)C (10 µM)
- morphology score [1]: 0.121
- SARS-CoV-2 infection rate [2]: 106% (inactive)

SMILES: CC(C)(C)C(=O)OCC(=O)[C@H]1CC[C@H]2[C@@H]3CCC4=CC(=O)CC[C@]4(C)[C@H]3CC[C@]12C [desoxycorticosterone-pivalate] (10 µM)
- morphology score [1]: 0.123
- SARS-CoV-2 infection rate [2]: 106% (inactive)
